Assay results: article PMC5540273 (PLoS ONE, 2017)

Tests used:
Conditions in all cases: concentration: 1 μM, replicates: in singlicate; n = 1
NEK4 = test system: NEK4
NEK5 = test system: NEK5
NEK6 = test system: NEK6
NEK7 = test system: NEK7
NEK9 = test system: NEK9
NIK = test system: T1, NIK
T1 construct: gene MAP3K14

NIM1 = test system: T2, NIM1
T2 construct: gene MGC42105

NLK = test system: NLK
OSR1 = test system: T3, OSR1
T3 construct: gene OXSR1

PAK1 = test system: PAK1
PAK2 = test system: PAK2
PAK3 = test system: PAK3
PAK4 = test system: PAK4
PAK6 = test system: PAK6
PAK7 = test system: PAK7
PCTK1 = test system: T4, PCTK1
T4 construct: gene CDK16

PCTK2 = test system: T5, PCTK2
T5 construct: gene CDK17

PCTK3 = test system: T6, PCTK3
T6 construct: gene CDK18

PDGFRA = test system: PDGFRA
PDGFRB = test system: PDGFRB
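Note: KINOMEscan kinase panel screen.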

With `Cc1nn2c(=O)cc(N3CCOCC3)nc2n1Cc1cccc(Cl)c1Cl` [GSK2342769] the “%Inh” value (NEK4) was 9%, the “%Inh” value (NEK5) was 0% and the “%Inh” value (NEK6) was 0%. For the same compound, the “%Inh” value (NEK7) was 0%, the “%Inh” value (NEK9) was 0% and the “%Inh” value (NIK) was 0%. The “%Inh” value (NIM1) was 12%, the “%Inh” value (NLK) was 0% and the “%Inh” value (OSR1) was 8%. The “%Inh” value (PAK1) was 9%, the “%Inh” value (PAK2) was 2% and the “%Inh” value (PAK3) was 0%. For the same compound, the “%Inh” value (PAK4) was 0%, the “%Inh” value (PAK6) was 0% and the “%Inh” value (PAK7) was 0%. The “%Inh” value (PCTK1) was 4%, the “%Inh” value (PCTK2) was 0% and the “%Inh” value (PCTK3) was 15%. For the same compound, the “%Inh” value (PDGFRA) was 0% and the “%Inh” value (PDGFRB) was 16%.
With `O=C(Nc1n[nH]c2cc(-c3ccccc3F)ccc12)C1CC1` [SB-733371] the “%Inh” value (NEK4) was 0%, the “%Inh” value (NEK5) was 0% and the “%Inh” value (NEK6) was 0%. For the same compound, the “%Inh” value (NEK7) was 11%, the “%Inh” value (NEK9) was 0% and the “%Inh” value (NIK) was 0%. The “%Inh” value (NIM1) was 0%, the “%Inh” value (NLK) was 15% and the “%Inh” value (OSR1) was 0%. For the same compound, the “%Inh” value (PAK1) was 0%, the “%Inh” value (PAK2) was 0% and the “%Inh” value (PAK3) was 0%. For the same compound, the “%Inh” value (PAK4) was 0%, the “%Inh” value (PAK6) was 0% and the “%Inh” value (PAK7) was 9%. For the same compound, the “%Inh” value (PCTK1) was 0%, the “%Inh” value (PCTK2) was 9% and the “%Inh” value (PCTK3) was 0%. For the same compound, the “%Inh” value (PDGFRA) was 16% and the “%Inh” value (PDGFRB) was 46%.
For `CCCNC(=O)Nc1ccc(Oc2ncnc3ccn(C)c23)cc1`, the “%Inh” value (NEK4) was 0%, the “%Inh” value (NEK5) was 0% and the “%Inh” value (NEK6) was 13%. For the same compound, the “%Inh” value (NEK7) was 0%, the “%Inh” value (NEK9) was 11% and the “%Inh” value (NIK) was 0%. The “%Inh” value (NIM1) was 0%, the “%Inh” value (NLK) was 0% and the “%Inh” value (OSR1) was 17%. For the same compound, the “%Inh” value (PAK1) was 17%, the “%Inh” value (PAK2) was 30% and the “%Inh” value (PAK3) was 0%. For the same compound, the “%Inh” value (PAK4) was 0%, the “%Inh” value (PAK6) was 12% and the “%Inh” value (PAK7) was 5%. For the same compound, the “%Inh” value (PCTK1) was 15%, the “%Inh” value (PCTK2) was 8% and the “%Inh” value (PCTK3) was 0%. For the same compound, the “%Inh” value (PDGFRA) was 54% and the “%Inh” value (PDGFRB) was 46%.
`O=C1NC(=O)C(c2ccccc2)=C1Nc1cccc(O)c1` [SB-390534] was tested, and the “%Inh” value (NEK4) was 13%, the “%Inh” value (NEK5) was 0% and the “%Inh” value (NEK6) was 0%. For the same compound, the “%Inh” value (NEK7) was 14%, the “%Inh” value (NEK9) was 0% and the “%Inh” value (NIK) was 3%. The “%Inh” value (NIM1) was 100%, the “%Inh” value (NLK) was 0% and the “%Inh” value (OSR1) was 0%. For the same compound, the “%Inh” value (PAK1) was 0%, the “%Inh” value (PAK2) was 16% and the “%Inh” value (PAK3) was 26%. For the same compound, the “%Inh” value (PAK4) was 0%, the “%Inh” value (PAK6) was 0% and the “%Inh” value (PAK7) was 0%. The “%Inh” value (PCTK1) was 0%, the “%Inh” value (PCTK2) was 6% and the “%Inh” value (PCTK3) was 0%. For the same compound, the “%Inh” value (PDGFRA) was 0% and the “%Inh” value (PDGFRB) was 0%.
`CCn1c(-c2nonc2N)nc2ccccc21` [SB-693162/GW549034] was tested, and the “%Inh” value (NEK4) was 11%, the “%Inh” value (NEK5) was 18% and the “%Inh” value (NEK6) was 17%. The “%Inh” value (NEK7) was 12%, the “%Inh” value (NEK9) was 0% and the “%Inh” value (NIK) was 24%. For the same compound, the “%Inh” value (NIM1) was 2%, the “%Inh” value (NLK) was 0% and the “%Inh” value (OSR1) was 24%. For the same compound, the “%Inh” value (PAK1) was 0%, the “%Inh” value (PAK2) was 27% and the “%Inh” value (PAK3) was 0%. The “%Inh” value (PAK4) was 0%, the “%Inh” value (PAK6) was 11% and the “%Inh” value (PAK7) was 11%. For the same compound, the “%Inh” value (PCTK1) was 4%, the “%Inh” value (PCTK2) was 0% and the “%Inh” value (PCTK3) was 16%. For the same compound, the “%Inh” value (PDGFRA) was 41% and the “%Inh” value (PDGFRB) was 0%.
For `COC(=O)c1c(-c2ccccc2)c2cc(Br)ccc2c(=O)n1Cc1ccc(S(C)(=O)=O)cc1`, the “%Inh” value (NEK4) was 17%, the “%Inh” value (NEK5) was 0% and the “%Inh” value (NEK6) was 20%. For the same compound, the “%Inh” value (NEK7) was 3%, the “%Inh” value (NEK9) was 6% and the “%Inh” value (NIK) was 0%. The “%Inh” value (NIM1) was 15%, the “%Inh” value (NLK) was 0% and the “%Inh” value (OSR1) was 4%. The “%Inh” value (PAK1) was 24%, the “%Inh” value (PAK2) was 17% and the “%Inh” value (PAK3) was 26%. For the same compound, the “%Inh” value (PAK4) was 6%, the “%Inh” value (PAK6) was 35% and the “%Inh” value (PAK7) was 2%. The “%Inh” value (PCTK1) was 23%, the “%Inh” value (PCTK2) was 5% and the “%Inh” value (PCTK3) was 0%. The “%Inh” value (PDGFRA) was 8% and the “%Inh” value (PDGFRB) was 73%.
For `Nc1ncnc2c1ncn2-c1ccc(Cl)cc1` [AH2635], the “%Inh” value (NEK4) was 0%, the “%Inh” value (NEK5) was 12% and the “%Inh” value (NEK6) was 0%. The “%Inh” value (NEK7) was 0%, the “%Inh” value (NEK9) was 0% and the “%Inh” value (NIK) was 89%. The “%Inh” value (NIM1) was 27%, the “%Inh” value (NLK) was 0% and the “%Inh” value (OSR1) was 0%. For the same compound, the “%Inh” value (PAK1) was 4%, the “%Inh” value (PAK2) was 0% and the “%Inh” value (PAK3) was 7%. The “%Inh” value (PAK4) was 0%, the “%Inh” value (PAK6) was 0% and the “%Inh” value (PAK7) was 6%. The “%Inh” value (PCTK1) was 0%, the “%Inh” value (PCTK2) was 0% and the “%Inh” value (PCTK3) was 0%. The “%Inh” value (PDGFRA) was 38% and the “%Inh” value (PDGFRB) was 86%.
`COc1cc2ncn(-c3cc(OCc4ccncc4Br)c(C(N)=O)s3)c2cc1OC` [GW854278] was tested, and the “%Inh” value (NEK4) was 0%, the “%Inh” value (NEK5) was 2% and the “%Inh” value (NEK6) was 0%. For the same compound, the “%Inh” value (NEK7) was 0%, the “%Inh” value (NEK9) was 0% and the “%Inh” value (NIK) was 25%. For the same compound, the “%Inh” value (NIM1) was 10%, the “%Inh” value (NLK) was 0% and the “%Inh” value (OSR1) was 0%. For the same compound, the “%Inh” value (PAK1) was 1%, the “%Inh” value (PAK2) was 14% and the “%Inh” value (PAK3) was 0%. For the same compound, the “%Inh” value (PAK4) was 8%, the “%Inh” value (PAK6) was 12% and the “%Inh” value (PAK7) was 16%. The “%Inh” value (PCTK1) was 0%, the “%Inh” value (PCTK2) was 14% and the “%Inh” value (PCTK3) was 5%. The “%Inh” value (PDGFRA) was 39% and the “%Inh” value (PDGFRB) was 58%.
For `Cl.c1ccc(Cn2cnc3cc(Nc4ncnc5ccccc45)ccc32)cc1` [GW272142], the “%Inh” value (NEK4) was 0%, the “%Inh” value (NEK5) was 16% and the “%Inh” value (NEK6) was 0%. The “%Inh” value (NEK7) was 0%, the “%Inh” value (NEK9) was 7% and the “%Inh” value (NIK) was 14%. The “%Inh” value (NIM1) was 0%, the “%Inh” value (NLK) was 0% and the “%Inh” value (OSR1) was 26%. The “%Inh” value (PAK1) was 0%, the “%Inh” value (PAK2) was 0% and the “%Inh” value (PAK3) was 0%. For the same compound, the “%Inh” value (PAK4) was 0%, the “%Inh” value (PAK6) was 58% and the “%Inh” value (PAK7) was 9%. The “%Inh” value (PCTK1) was 0%, the “%Inh” value (PCTK2) was 0% and the “%Inh” value (PCTK3) was 29%. The “%Inh” value (PDGFRA) was 0% and the “%Inh” value (PDGFRB) was 6%.
In the case of `COc1cccc(C2=C(Nc3cccc(C(=O)O)c3)C(=O)NC2=O)c1` [SB-390770], the “%Inh” value (NEK4) is reported as 0%, the “%Inh” value (NEK5) is reported as 14% and the “%Inh” value (NEK6) is reported as 1%. For the same compound, the “%Inh” value (NEK7) was 0%, the “%Inh” value (NEK9) was 9% and the “%Inh” value (NIK) was 0%. For the same compound, the “%Inh” value (NIM1) was 0%, the “%Inh” value (NLK) was 8% and the “%Inh” value (OSR1) was 16%. The “%Inh” value (PAK1) was 0%, the “%Inh” value (PAK2) was 0% and the “%Inh” value (PAK3) was 25%. For the same compound, the “%Inh” value (PAK4) was 0%, the “%Inh” value (PAK6) was 0% and the “%Inh” value (PAK7) was 0%. The “%Inh” value (PCTK1) was 0%, the “%Inh” value (PCTK2) was 0% and the “%Inh” value (PCTK3) was 0%. The “%Inh” value (PDGFRA) was 3% and the “%Inh” value (PDGFRB) was 0%.
